Results published in PubChem BioAssay (NCATS).
“And” between values parts separate entries of the source, which are not always exact repeats. Equal values may be shown once. Results filed as inconclusive are left out. Some structures have more than one record in an assay (separate samples or runs), and their calls can disagree. The source made the active and inactive calls. Calls follow the shape of the dose curve; as a rule, active = well fitted curve in the direction sought with a large enough effect; inconclusive = small, poorly fitted or top-dose-only effect, or another doubt; inactive = no such curve, though single readings can be large; an effect the other way counts as inactive or inconclusive.

How the values were obtained:
CRL-7250 [1] = experiment: Cytotoxic Profiling of Annotated Libraries Using Quantitative High-Throughput Screening (AID 1296008); settings: Five cell lines viability, CellTiter-Glo ATP luminescence, 48-72 h; max response: active compounds read low; also: nearly all actives have a fitted effect of over 60% in size; also: potency is read from the fitted curve at half-maximal effect; as to max response: % is scaled to controls: 0 for no effect and ±100 for the full control effect
Method in brief: (§1)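 Cells exposed to compounds for 48 or 72 hr at 37 degrees Celsius. Viability read as ATP-coupled luminescence with CellTiter-Glo after 10 min at room temperature.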

HEK293 = experiment: as above; settings: Five cell lines viability, CellTiter-Glo ATP luminescence, 48-72 h; max response: active compounds read low
Method in brief: as §1

HaCat [2] = experiment: as above; settings: Five cell lines viability, CellTiter-Glo ATP luminescence, 48-72 h; max response: active compounds read low
Method in brief: as §1

KB-3-1 = experiment: as above; settings: Five cell lines viability, CellTiter-Glo ATP luminescence, 48-72 h; max response: active compounds read low
Method in brief: as §1

NIH3T3 [3] = experiment: as above; settings: Five cell lines viability, CellTiter-Glo ATP luminescence, 48-72 h; max response: active compounds read low
Method in brief: as §1

MCC-13 = experiment: qHTS assay to identify novel small-molecules to repurpose for Merkel cell carcinoma treatment (AID 1296009); settings: MCC and control cell lines, CellTiter-Glo viability, 72 h; series mostly up to 46 µM; also: nearly all actives have a fitted effect of over 60% in size; also: potency is read from the fitted curve at half-maximal effect
Method in brief: (§2)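 Cells were incubated with compound for 72 hr at 37 degree celsius before CellTiter-Glo addition. Luminescence was normalized with no-cell wells as full cytotoxicity and DMSO as baseline.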

MCC-26 = experiment: as above; settings: MCC and control cell lines, CellTiter-Glo viability, 72 h; series mostly up to 46 µM
Method in brief: as §2

MKL-1 = experiment: as above; settings: MCC and control cell lines, CellTiter-Glo viability, 72 h; series mostly up to 46 µM
Method in brief: as §2

MKL-2 = experiment: as above; settings: MCC and control cell lines, CellTiter-Glo viability, 72 h; series mostly up to 46 µM
Method in brief: as §2

NIH3T3 [4] = experiment: as above; settings: MCC and control cell lines, CellTiter-Glo viability, 72 h; at 44.8 µM (top of the series) unless noted
Method in brief: as §2

UISO = experiment: as above; settings: MCC and control cell lines, CellTiter-Glo viability, 72 h; series mostly up to 46 µM
Method in brief: as §2

WaGa = experiment: as above; settings: MCC and control cell lines, CellTiter-Glo viability, 72 h; series mostly up to 46 µM
Method in brief: as §2

C33A = experiment: Primary qHTS to identify gynecologic anti-cancer compounds using libraries of approved drugs and bioactive compounds (AID 1345084); settings: Gynecologic cancer cell panel viability, ATPlite luminescence, 48 h; series mostly up to 57.5 µM; also: % is scaled to controls: 0 for no effect and ±100 for the full control effect; nearly all actives have a fitted effect of over 55% in size
Method in brief: (§3)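 48 h compound exposure at 37 C, 5% CO2; five-point qHTS. ATPlite luminescence readout of cell ATP.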

CRL-7250 [5] = experiment: qHTS assay to identify novel small-molecules to repurpose for Merkel cell carcinoma treatment (AID 1296009); settings: MCC and control cell lines, CellTiter-Glo viability, 72 h; at 44.8 µM (top of the series) unless noted; also: nearly all actives have a fitted effect of over 60% in size; also: potency is read from the fitted curve at half-maximal effect
Method in brief: as §2

HACAT [6] = experiment: as above; settings: MCC and control cell lines, CellTiter-Glo viability, 72 h; at 44.8 µM (top of the series) unless noted
Method in brief: as §2

HEK293T = experiment: as above; settings: MCC and control cell lines, CellTiter-Glo viability, 72 h; at 44.8 µM (top of the series) unless noted
Method in brief: as §2

CAOV3 = experiment: Primary qHTS to identify gynecologic anti-cancer compounds using libraries of approved drugs and bioactive compounds (AID 1345084); settings: Gynecologic cancer cell panel viability, ATPlite luminescence, 48 h; series mostly up to 57.5 µM; also: % is scaled to controls: 0 for no effect and ±100 for the full control effect; nearly all actives have a fitted effect of over 55% in size
Method in brief: as §3

TAB113 = experiment: qHTS profiling for inhibitors of Plasmodium falciparum proliferation (AID 504749); also: nearly all actives have a fitted effect of over 60% in size; also: potency is read from the fitted curve at half-maximal effect; settings: P. falciparum in erythrocytes, SYBR Green DNA, 72 h; series mostly up to 28.7 µM
Method in brief: (§4)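 Readout was DNA-dye fluorescence from lysed cultures, ex 485/em 535 nm. Parasitized red cells had grown 72 h with compound; data scaled between 0.29 uM artemisinin and DMSO wells and corrected using vehicle-only plates.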

TAB165 = experiment: as above; settings: P. falciparum in erythrocytes, SYBR Green DNA, 72 h; series mostly up to 28.7 µM
Method in brief: as §4

W2 = experiment: as above; settings: P. falciparum in erythrocytes, SYBR Green DNA, 72 h; series mostly up to 28.7 µM
Method in brief: as §4

CCc1c(C(=O)C(N)=O)c2c(OCC(=O)O)cccc2n1Cc1ccccc1
inactive: max response (CRL-7250 [1]) 2.27% and 4.29% | max response (HEK293) -0.0349% | max response (HaCat [2]) -1.12% and -1.77% | max response (KB-3-1) 9.54% | outcome (KB-3-1) | max response (NIH3T3 [3]) -3.2% | outcome (NIH3T3 [3]) | Potency (MCC-13) | Potency (MCC-26) | Potency (MKL-1) | Potency (MKL-2) | outcome (NIH3T3 [4]) | Potency (UISO) | Potency (WaGa) | Potency (C33A)

Cc1ccccc1-n1c(Cn2ncc3c(N)ncnc32)nc2cccc(C)c2c1=O
inactive: max response (CRL-7250 [1]) -1.16% | outcome (CRL-7250 [1]) | outcome (HEK293) | outcome (HaCat [2]) | outcome (KB-3-1) | max response (NIH3T3 [3]) 1.98% | outcome (NIH3T3 [3]) | outcome (CRL-7250 [5]) | outcome (HACAT [6]) | outcome (HEK293T) | Potency (MKL-2) | outcome (NIH3T3 [4]) | Potency (C33A)
active: Potency (MCC-13) 13.2 µM | Potency (UISO) 1.32 µM

O=[N+]([O-])c1c(Cl)c(Cl)cc(Cl)c1Cl
inactive: max response (CRL-7250 [1]) -4.27% | max response (HEK293) 4.07% | outcome (HaCat [2]) | max response (KB-3-1) -18.1% | outcome (NIH3T3 [3]) | outcome (HACAT [6]) inactive [at 92 µM] | Potency (MCC-13) | Potency (MCC-26) | Potency (MKL-1) | Potency (MKL-2) | outcome (NIH3T3 [4]) inactive [at 92 µM] | Potency (UISO) | Potency (WaGa) | Potency (C33A) | Potency (CAOV3)

C[C@H]([C@H](O)CCC(C)(C)O)[C@H]1CC[C@@]2(O)C3=CC(=O)[C@@H]4C[C@@H](O)[C@@H](O)C[C@]4(C)[C@@H]3CC[C@]12C
inactive: max response (CRL-7250 [1]) -2.7% | outcome (HEK293) | outcome (HaCat [2]) | max response (KB-3-1) -1.89% | outcome (NIH3T3 [3]) | outcome (HACAT [6]) | outcome (HEK293T) | Potency (MCC-13) | Potency (MCC-26) | Potency (MKL-1) | Potency (MKL-2) | outcome (NIH3T3 [4]) | Potency (UISO) | Potency (WaGa)

Cc1cc(O)ccc1Cl
inactive: Potency (TAB113) | Potency (TAB165) | Potency (W2) | outcome (CRL-7250 [1]) | max response (HEK293) 0.405% | max response (HaCat [2]) 2.83% | max response (KB-3-1) -3.49% | outcome (NIH3T3 [3]) | outcome (CRL-7250 [5]) | Potency (MCC-13) | Potency (MKL-1) | Potency (MKL-2) | outcome (NIH3T3 [4]) | Potency (UISO) | Potency (WaGa) | Potency (C33A) | Potency (CAOV3)

OCCCBr
inactive: max response (CRL-7250 [1]) -6.12% | outcome (HEK293) | max response (HaCat [2]) -13% | max response (KB-3-1) -26.3% | max response (NIH3T3 [3]) -4.76% | outcome (HEK293T) inactive [at 92 µM] | Potency (MCC-13) | Potency (MCC-26) | Potency (MKL-1) | Potency (MKL-2) | Potency (UISO) | Potency (WaGa) | Potency (C33A) | Potency (CAOV3)

O=S(=O)(O)C(F)(F)C(F)(F)C(F)(F)C(F)(F)F
inactive: max response (CRL-7250 [1]) -7.36% | outcome (HEK293) | max response (HaCat [2]) 2.96% | max response (KB-3-1) -15.1% | outcome (NIH3T3 [3]) | outcome (HEK293T) inactive [at 92 µM] | Potency (MCC-13) | Potency (MCC-26) | Potency (MKL-1) | Potency (MKL-2) | outcome (NIH3T3 [4]) inactive [at 92 µM] | Potency (UISO) | Potency (WaGa) | Potency (C33A)

C[C@]12CC[C@H]3[C@@H](CCC4=CC(=O)CC[C@@]43C)[C@H]1CC[C@H]2OC(=O)CCC1CCCC1
inactive: max response (CRL-7250 [1]) 2.84% | outcome (HEK293) | max response (HaCat [2]) 4.09% | max response (KB-3-1) 9.03% | max response (NIH3T3 [3]) 3.21% | outcome (HEK293T) | Potency (MCC-13) | Potency (MKL-1) | Potency (MKL-2) | Potency (UISO) | Potency (WaGa)

O=C(NCC1CCOCC1)c1cnc(Nc2ccc(Cl)cc2Cl)nc1C(F)(F)F
active: Potency (HEK293) 8.2 µM
inactive: max response (CRL-7250 [1]) 4.29% and -22.6% | max response (HEK293) -4.23% | max response (HaCat [2]) -8.57% and -14.9% | max response (KB-3-1) -20.4% | outcome (KB-3-1) | max response (NIH3T3 [3]) -3.44% and -3.65% | Potency (MCC-13) | Potency (MKL-1) | Potency (MKL-2) | Potency (UISO) | Potency (WaGa) | Potency (C33A)

COC1=C[C@@H]2[C@@H]3Cc4ccc(OC)c(O)c4[C@]2(CCN3C)CC1=O
inactive: outcome (CRL-7250 [1]) | max response (HEK293) 1.05% and -3.7% | max response (HaCat [2]) -2.22% | outcome (HaCat [2]) | max response (KB-3-1) 1.47% | outcome (KB-3-1) | outcome (NIH3T3 [3]) | outcome (CRL-7250 [5]) | outcome (HACAT [6]) | Potency (MCC-13) | Potency (MKL-1) | Potency (MKL-2) | outcome (NIH3T3 [4]) | Potency (UISO) | Potency (C33A)

COC(C)(C)CCCC(C)C/C=C/C(C)=C/C(=O)OC(C)C (stereo unspecified)
active: Potency (W2) 10.7 µM
inactive: max response (CRL-7250 [1]) 1.51% | max response (HEK293) 3.25% | outcome (HaCat [2]) | max response (KB-3-1) 3.28% | outcome (NIH3T3 [3]) | outcome (HACAT [6]) | Potency (MCC-13) | Potency (MCC-26) | Potency (MKL-1) | Potency (MKL-2) | outcome (NIH3T3 [4]) | Potency (UISO) | Potency (WaGa) | Potency (C33A)

C[C@@H]1[C@H](O)[C@@H](C)C=CC=CCCC=CC=CC=CC=C[C@H](O[C@H]2O[C@@H](C)[C@H](O)[C@@H](N)[C@@H]2O)CC2O[C@](O)(C[C@@H](O)[C@H](O)CC[C@@H](O)C[C@@H](O)C[C@@H](O)CC(=O)O[C@H]1C)C[C@H](O)[C@H]2C(=O)O
inactive: max response (CRL-7250 [1]) 4.08% | max response (HEK293) 2.42% | outcome (HaCat [2]) | outcome (KB-3-1) | max response (NIH3T3 [3]) -3.28% | outcome (HACAT [6]) | Potency (MCC-13) | Potency (MCC-26) | Potency (MKL-1) | Potency (MKL-2) | Potency (UISO) | Potency (WaGa)

NC1=NC(=O)N2CC12 (stereo unspecified)
active: Potency (CRL-7250 [1]) 11.8 µM | Potency (HEK293) 8.33 µM
inactive: Potency (TAB113) | outcome (HaCat [2]) | max response (KB-3-1) 6.64% | outcome (NIH3T3 [3]) | outcome (HACAT [6]) | Potency (MCC-13) | Potency (MCC-26) | Potency (MKL-1) | outcome (NIH3T3 [4])
